# The whole screen tested about 5,500 compounds, of which about 2,000 (36%) were called active. Roughly 18% stayed inconclusive and do not appear here. This is one part of the list. Unmarked numbers belong to inactive results. Rule as the data show it: active = normalized growth mostly below about 0.91 (no sharp cut-off); inconclusive = no clear call, values can overlap the other calls; inactive = mostly above about 0.92.
# Assay: chemical genetic growth profiling, strain panel (AID 1159580);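 also: tested at 20 µM; growth read once vehicle control cultures reached saturation at 30 °C; 1 = growth at the plate median or of vehicle wells; lower values mean less growth of the strain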
# Details: growth OD
# [1] = S. cerevisiae deletion strains, locus YBR229C, strain ROT2, stronger effect = lower value
# [2] = S. cerevisiae deletion strains, locus YDL101C, strain DUN1, stronger effect = lower value
# [3] = S. cerevisiae deletion strains, locus YDR150W, strain NUM1, stronger effect = lower value
# [4] = S. cerevisiae deletion strains, locus YEL061C, strain CIN8, stronger effect = lower value
# [5] = S. cerevisiae deletion strains, locus YHR030C, strain SLT2, stronger effect = lower value
# [6] = S. cerevisiae deletion strains, locus YJR043C, strain POL32, stronger effect = lower value
# [7] = S. cerevisiae deletion strains, locus YLR039C, strain RIC1, stronger effect = lower value
# [8] = S. cerevisiae deletion strains, locus YLR262C, strain YPT6, stronger effect = lower value
# [9] = S. cerevisiae deletion strains, locus YMR263W, strain SAP30, stronger effect = lower value
# [10] = S. cerevisiae deletion strains, locus YMR307W, strain GAS1, stronger effect = lower value
# [11] = S. cerevisiae deletion strains, locus YPL055C, strain LGE1, stronger effect = lower value
smiles,measurement,setting,value
Cc1cc(I)c(C)cc1I,normalized growth,"S. cerevisiae deletion strains, locus YAL013W, strain DEP1, stronger effect = lower value",1.01
same,normalized growth,[1],0.989
same,normalized growth,"S. cerevisiae deletion strains, locus YCL061C, strain MRC1, stronger effect = lower value",0.994
same,normalized growth,[2],1.02
same,normalized growth,"S. cerevisiae deletion strains, locus YDL134C, strain PPH21, stronger effect = lower value",0.986
same,normalized growth,[3],1.04
same,normalized growth,[4],0.966
same,normalized growth,"S. cerevisiae deletion strains, locus YGR078C, strain PAC10, stronger effect = lower value",1
same,normalized growth,[5],0.805
same,normalized growth,"S. cerevisiae deletion strains, locus YHR087W, strain rtc3, stronger effect = lower value",0.979
same,normalized growth,[6],0.994
same,normalized growth,"S. cerevisiae deletion strains, locus YJR075W, strain HOC1, stronger effect = lower value",0.976
same,normalized growth,[7],0.955
same,normalized growth,"S. cerevisiae deletion strains, locus YLR058C, strain SHM2 (second series), stronger effect = lower value",0.992
same,normalized growth,"S. cerevisiae deletion strains, locus YLR085C, strain ARP6, stronger effect = lower value",0.953
same,normalized growth,[8],0.872
same,normalized growth,"S. cerevisiae deletion strains, locus YML094W, strain GIM5, stronger effect = lower value",0.95
same,normalized growth,"S. cerevisiae deletion strains, locus YMR219W, strain ESC1, stronger effect = lower value",1
same,normalized growth,[9],0.976
same,normalized growth,[10],0.7
same,normalized growth,"S. cerevisiae deletion strains, locus YNL153C, strain GIM3, stronger effect = lower value",0.984
same,normalized growth,"S. cerevisiae deletion strains, locus YNL298W, strain CLA4 (second series), stronger effect = lower value",0.935
same,normalized growth,"S. cerevisiae deletion strains, locus YNL322C, strain KRE1, stronger effect = lower value",1
same,normalized growth,"S. cerevisiae deletion strains, locus YNR030W, strain Alg12, stronger effect = lower value",0.943
same,normalized growth,[11],0.966
same,normalized growth,"S. cerevisiae deletion strains, locus YPL241C, strain CIN2, stronger effect = lower value",0.978
same,normalized growth,"S. cerevisiae deletion strains, locus YPR135W, strain CTF4, stronger effect = lower value",0.925
CCC/C=C1\OC(=O)C2=C1CCC=C2,normalized growth,"S. cerevisiae deletion strains, locus YBR021W, strain FUR4, stronger effect = lower value",0.967
same,normalized growth,[1],1.01
same,normalized growth,"S. cerevisiae deletion strains, locus YCL029C, strain bik1, stronger effect = lower value",0.978
same,normalized growth,"S. cerevisiae deletion strains, locus YDL035C, strain GPR1, stronger effect = lower value",0.952
same,normalized growth,"S. cerevisiae deletion strains, locus YDL074C, strain BRE1, stronger effect = lower value",0.945
same,normalized growth,[2],0.984
same,normalized growth,"S. cerevisiae deletion strains, locus YDL185W, strain tfp1, stronger effect = lower value",0.986
same,normalized growth,"S. cerevisiae deletion strains, locus YDL192W, strain arf1, stronger effect = lower value",0.972
same,normalized growth,"S. cerevisiae deletion strains, locus YDR101C, strain arx1, stronger effect = lower value",0.949
same,normalized growth,[3],1.02
same,normalized growth,"S. cerevisiae deletion strains, locus YDR162C, strain NBP2, stronger effect = lower value",0.993
same,normalized growth,"S. cerevisiae deletion strains, locus YDR318W, strain mcm21, stronger effect = lower value",0.998
same,normalized growth,"S. cerevisiae deletion strains, locus YDR388W, stronger effect = lower value",0.978
same,normalized growth,"S. cerevisiae deletion strains, locus YDR502C, strain sam2, stronger effect = lower value",0.957
same,normalized growth,[4],1
same,normalized growth,"S. cerevisiae deletion strains, locus YER110C, stronger effect = lower value",0.971
same,normalized growth,"S. cerevisiae deletion strains, locus YER155C, strain BEM2, stronger effect = lower value",1.03
same,normalized growth,"S. cerevisiae deletion strains, locus YER167W, strain BCK2, stronger effect = lower value",0.998
same,normalized growth,"S. cerevisiae deletion strains, locus YGL078C, strain dbp3, stronger effect = lower value",0.963
same,normalized growth,"S. cerevisiae deletion strains, locus YGL086W, strain mad1, stronger effect = lower value",0.929 (active)
same,normalized growth,"S. cerevisiae deletion strains, locus YGL248W, strain PDE1, stronger effect = lower value",0.975
same,normalized growth,"S. cerevisiae deletion strains, locus YGR135W, strain pre9, stronger effect = lower value",0.965
same,normalized growth,"S. cerevisiae deletion strains, locus YGR252W, strain gcn5, stronger effect = lower value",0.974
same,normalized growth,[5],1.02
same,normalized growth,"S. cerevisiae deletion strains, locus YHR079C, strain IRE1 (second series), stronger effect = lower value",0.987
same,normalized growth,"S. cerevisiae deletion strains, locus YHR094C, strain hxt1, stronger effect = lower value",0.982
same,normalized growth,"S. cerevisiae deletion strains, locus YHR129C, strain ARP1, stronger effect = lower value",0.989
same,normalized growth,"S. cerevisiae deletion strains, locus YHR200W, strain rpn10, stronger effect = lower value",0.986
same,normalized growth,"S. cerevisiae deletion strains, locus YIL066C, strain RNR3, stronger effect = lower value",0.97
same,normalized growth,"S. cerevisiae deletion strains, locus YIL073C, strain SPO22, stronger effect = lower value",0.93
same,normalized growth,"S. cerevisiae deletion strains, locus YIL125W, strain kgd1, stronger effect = lower value",0.973
same,normalized growth,"S. cerevisiae deletion strains, locus YIR030C, strain dcg1, stronger effect = lower value",0.988
same,normalized growth,"S. cerevisiae deletion strains, locus YJL095W, strain BCK1, stronger effect = lower value",0.968
same,normalized growth,"S. cerevisiae deletion strains, locus YJL134W, strain LCB3, stronger effect = lower value",1.01
same,normalized growth,"S. cerevisiae deletion strains, locus YJL168C, strain set2, stronger effect = lower value",0.986
same,normalized growth,"S. cerevisiae deletion strains, locus YJL187C, strain SWE1 (second series), stronger effect = lower value",0.99
same,normalized growth,[6],0.956
same,normalized growth,"S. cerevisiae deletion strains, locus YKL009W, strain mrt4, stronger effect = lower value",0.868 (active)
same,normalized growth,"S. cerevisiae deletion strains, locus YKL068W, stronger effect = lower value",0.994
same,normalized growth,"S. cerevisiae deletion strains, locus YKL085W, strain MDH1 (second series), stronger effect = lower value",0.958
same,normalized growth,"S. cerevisiae deletion strains, locus YKL085W, strain MDH1, stronger effect = lower value",0.958
same,normalized growth,"S. cerevisiae deletion strains, locus YKR001C, strain vps1, stronger effect = lower value",0.963
same,normalized growth,[7],0.848
same,normalized growth,"S. cerevisiae deletion strains, locus YLR058C, strain SHM2, stronger effect = lower value",1
same,normalized growth,"S. cerevisiae deletion strains, locus YLR102C, strain apc9, stronger effect = lower value",0.988
same,normalized growth,[8],0.816
same,normalized growth,"S. cerevisiae deletion strains, locus YLR268W, strain sec22, stronger effect = lower value",0.953
same,normalized growth,"S. cerevisiae deletion strains, locus YLR330W, strain CHS5, stronger effect = lower value",1.01
same,normalized growth,"S. cerevisiae deletion strains, locus YLR342W, strain FKS1 (second series), stronger effect = lower value",0.97
same,normalized growth,"S. cerevisiae deletion strains, locus YLR371W, strain rom2, stronger effect = lower value",0.998
same,normalized growth,"S. cerevisiae deletion strains, locus YLR418C, strain cdc73, stronger effect = lower value",0.959
same,normalized growth,"S. cerevisiae deletion strains, locus YML016C, strain PPZ1, stronger effect = lower value",1
same,normalized growth,"S. cerevisiae deletion strains, locus YML032C, strain rad52, stronger effect = lower value",1
same,normalized growth,"S. cerevisiae deletion strains, locus YML124C, strain tub3, stronger effect = lower value",0.987
same,normalized growth,"S. cerevisiae deletion strains, locus YMR078C, strain ctf18, stronger effect = lower value",0.959
same,normalized growth,"S. cerevisiae deletion strains, locus YMR223W, strain ubp8, stronger effect = lower value",0.979
same,normalized growth,[9],1
same,normalized growth,[10],1.02
same,normalized growth,"S. cerevisiae deletion strains, locus YNL067W, strain RPL9B, stronger effect = lower value",0.965
same,normalized growth,"S. cerevisiae deletion strains, locus YNL233W, strain BNI4, stronger effect = lower value",0.992
same,normalized growth,"S. cerevisiae deletion strains, locus YNL250W, strain rad50, stronger effect = lower value",1.01
same,normalized growth,"S. cerevisiae deletion strains, locus YNL271C, strain bni1, stronger effect = lower value",0.971
same,normalized growth,"S. cerevisiae deletion strains, locus YNL298W, strain CLA4, stronger effect = lower value",0.959
same,normalized growth,"S. cerevisiae deletion strains, locus YNL307C, strain MCK1, stronger effect = lower value",0.969
same,normalized growth,"S. cerevisiae deletion strains, locus YNR052C, strain pop2, stronger effect = lower value",1.01
same,normalized growth,"S. cerevisiae deletion strains, locus YOL012C, strain htz1",1.31
same,normalized growth,"S. cerevisiae deletion strains, locus YOL147C, strain pex11, stronger effect = lower value",0.986
same,normalized growth,"S. cerevisiae deletion strains, locus YOR061W, strain CKA2, stronger effect = lower value",0.996
same,normalized growth,"S. cerevisiae deletion strains, locus YOR069W, strain VPS5, stronger effect = lower value",0.998
same,normalized growth,"S. cerevisiae deletion strains, locus YOR136W, strain idh2, stronger effect = lower value",0.98
same,normalized growth,"S. cerevisiae deletion strains, locus YOR144C, strain elg1, stronger effect = lower value",0.987
same,normalized growth,"S. cerevisiae deletion strains, locus YOR184W, strain ser1, stronger effect = lower value",0.926
same,normalized growth,"S. cerevisiae deletion strains, locus YOR316C, strain cot1, stronger effect = lower value",0.976
same,normalized growth,[11],0.969
same,normalized growth,"S. cerevisiae deletion strains, locus YPR119W, strain clb2, stronger effect = lower value",0.983
same,normalized growth,"S. cerevisiae deletion strains, locus YPR141C, strain kar3, stronger effect = lower value",0.977
same,normalized growth,"S. cerevisiae deletion strains, locus YPR163C, strain tif3, stronger effect = lower value",0.97
same,normalized growth,"S. cerevisiae deletion strains, locus YPR167C, strain met16, stronger effect = lower value",0.996
same,normalized growth,"S. cerevisiae deletion strains, strain wtn01, stronger effect = lower value",0.965
same,normalized growth,"S. cerevisiae strains, strain wild type, stronger effect = lower value",0.988
